Test results: PubChem BioAssay
Where “and” joins values, the source holds several entries; their conditions need not be identical. Identical values can stand only once. Calls of active or inactive are those of the source.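 The calls were made as follows, unless noted: active = thallium flux through the channel raised or lowered by more than 3 SD from vehicle-only wells, actives on both sides; inactive = the rest.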

Tests used:
[1] = P. berghei load reduction in hepatocytes – cell-based, HepG2, luciferase luminescence, HepG2 viability, primary screen (AID 624349; in the data active = parasite load remaining mostly below about 12%, no sharp cut-off; inactive = mostly above about 10%;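 also: 100% = mean of DMSO negative control wells on the same plate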); details: P. berghei liver stage in HepG2, luciferase luminescence, concentration not given here; parasite load remaining: stronger effect = lower value; viability: measured here: HepG2 viability without parasites
[2] = signal quenchers or enhancers, Cy5 substrate/SSB – biochemical, NIH Clinical Collection, E. coli SSB, artefact control for HCV NS3 helicase inhibitor project (AID 743268; call rule not given here); details: Cy5-oligo bound E. coli SSB, fluorescence interference
[3] = test system: Hepatitis C virus NS3 helicase; assay: blockers of NS3h binding to DNA – biochemical, fluorescence polarization, NIH Clinical Collection, primary screen (AID 743270; call rule not given here); details: NS3 helicase binding to Cy5-dT15 DNA, stronger effect = higher value, concentration not given here
[4] = molecular target: Single-stranded DNA-binding protein (Escherichia coli (strain K12)) (UniProt P0AGE0); assay: SSB-ssDNA binding inhibitors – biochemical, fluorescence polarization, NIH Clinical Collection, counter-screen for HCV NS3 helicase inhibitor project (AID 743271; in the data active = inhibition above about 28%); details: E. coli SSB-DNA binding, stronger effect = higher value, concentration not given here
[5] = compounds distorting NS3 helicase fluorescence signal – biochemical, NIH Clinical Collection, artefact control for HCV NS3 helicase inhibitor project (AID 743272; call rule not given here;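 also: HCV NS3 helicase with a Cy5 labelled single stranded DNA probe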); details: fluorescence interference counterscreen, HCV NS3 helicase assay; stronger effect = lower value
[6] = modulation of C. elegans fzo-1 (AID 1259413; call rule not given here;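 also: fzo-1 mutant C. elegans worms in liquid wells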); details: C. elegans fzo-1 modulator screen, mean read-out; stronger effect = higher value
[7] = viability loss with induced miR-34 in A549 – imaging, A549 dox-inducible miR-34, nuclei and caspase counts, primary screen (AID 1347080;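 active = compounds whose cell count with miR-34 switched on is under 0.7 times the count with it off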); details: A549 miR-34 inducible, Hoechst nuclei count, 48 h
[8] = MELAS cybrid and Rieske KO viability enhancers – cell-based, MELAS cybrids, Rieske KO mouse fibroblasts, CellTiter-Glo, primary screen (AID 1508586;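 active = mean z-score across replicates of 1.96 or higher in either the MELAS or the Rieske mutant cell line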;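 also: z relative to plate mean and SD of compound and empty wells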); details: low glucose
F380Y = assay: BK channel mutant inhibitors and activators – cell-based, U2OS BacMam, thallium flux, beta subunits, selectivity assay, profiling panel (AID 1259406); details: U2OS BacMam BK variants, at 30 µM;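 also: initial slope of Thallos dye fluorescence rise after thallium is added; log ratio against the mean of 0.3% DMSO vehicle wells on the same plate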
F380Y/beta1 = assay: as above; details: U2OS BacMam BK variants, at 30 µM
F380Y/beta2Delta = assay: as above; details: U2OS BacMam BK variants, at 30 µM
F380Y/beta4 = assay: as above; details: U2OS BacMam BK variants, at 30 µM
[9] = molecular target: Calcium-activated potassium channel subunit alpha-1 (Homo sapiens) + Leucine-rich repeat-containing protein 26 (Homo sapiens) (UniProt Q12791+Q2I0M4); assay: as above; details: U2OS BacMam BK variants, F380Y/Slo1WT/gamma1, at 30 µM
Sequence of Calcium-activated potassium channel subunit alpha-1 (Homo sapiens) + Leucine-rich repeat-containing protein 26 (Homo sapiens) (Q2I0M4 whole entry, looked up, one chain of several): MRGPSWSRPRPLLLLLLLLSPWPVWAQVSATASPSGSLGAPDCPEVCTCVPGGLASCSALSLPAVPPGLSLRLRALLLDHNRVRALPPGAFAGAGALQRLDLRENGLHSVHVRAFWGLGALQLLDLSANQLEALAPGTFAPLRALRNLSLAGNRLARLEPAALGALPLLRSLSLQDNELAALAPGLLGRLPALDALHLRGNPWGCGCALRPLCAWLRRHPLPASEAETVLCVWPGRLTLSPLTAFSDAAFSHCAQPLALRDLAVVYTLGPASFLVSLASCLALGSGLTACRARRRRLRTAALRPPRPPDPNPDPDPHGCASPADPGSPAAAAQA

R275C = assay: as above; details: U2OS BacMam BK variants, at 30 µM
R275C/beta1 = assay: as above; details: U2OS BacMam BK variants, at 30 µM
R275C/beta2Delta = assay: as above; details: U2OS BacMam BK variants, at 30 µM
R275C/beta4 = assay: as above; details: U2OS BacMam BK variants, at 30 µM
R275C/Slo1WT/beta2 = assay: as above; details: U2OS BacMam BK variants, at 30 µM
[10] = stronger effect = lower value, cell number ratio, induced over uninduced
[11] = measured here: relative caspase fold change +Dox/-Dox
[12] = measured here: total cells with miR-34 induction, stronger effect = lower value
[13] = measured here: total cells without miR-34 induction

COC(=O)Nc1nc2ccc(C(=O)c3ccc(F)cc3)cc2[nH]1
1.69 and 0.533: z-score ([8]; Rieske KO mouse fibroblast survival, CellTiter-Glo 72 h)
inactive: parasite load remaining [1] 68.5% and 34.2% | fluorescence ratio [2] 1.06 | inhibition [3] -1.19% | inhibition [4] -0.87% | fluorescence ratio [5] 0.95 | mean signal [6] 249 | fold change [7, 10] 1.22 and 1.03 | z-score ([8]; MELAS cybrid survival, CellTiter-Glo 48 h, stronger effect = higher value) -2.49 and -1.97 | log fold change Tl+ flux (F380Y) -0.0412 | log fold change Tl+ flux (F380Y/beta1) 0.0196 | log fold change Tl+ flux (F380Y/beta2Delta) -0.0407 | log fold change Tl+ flux (F380Y/beta4) -0.0852 | log fold change Tl+ flux [9] 0.00265 | log fold change Tl+ flux (R275C) -0.0283 | log fold change Tl+ flux (R275C/beta1) -0.0436 | log fold change Tl+ flux (R275C/beta2Delta) -0.052 | log fold change Tl+ flux (R275C/beta4) 0.0237 | log fold change Tl+ flux (R275C/Slo1WT/beta2) 0.00461
85.5% and 74.5%: viability [1]
1820 and 2010: cell count [7, 12]
1490 and 1950: cell count [7, 13]
1.31 and 0.65: fold change [7, 11]

Nc1ccc2cn[nH]c2c1
1.71: fold change [7, 11]
64.9%: viability [1]
inactive: parasite load remaining [1] 61.3% | fluorescence ratio [2] 0.99 | inhibition [3] -1.09% | inhibition [4] -0.39% | fluorescence ratio [5] 0.98 | mean signal [6] 290 | fold change [7, 10] 0.924 | log fold change Tl+ flux (F380Y) -0.0182 | log fold change Tl+ flux (F380Y/beta1) -0.022 | log fold change Tl+ flux (F380Y/beta2Delta) 0.0231 | log fold change Tl+ flux (F380Y/beta4) -0.00919 | log fold change Tl+ flux [9] 0.0509 | log fold change Tl+ flux (R275C) -0.0141 | log fold change Tl+ flux (R275C/beta1) -0.000281 | log fold change Tl+ flux (R275C/beta2Delta) 0.0572 | log fold change Tl+ flux (R275C/beta4) -0.0327 | log fold change Tl+ flux (R275C/Slo1WT/beta2) 0.0188
8800: cell count [7, 13]
8130: cell count [7, 12]

CCC1=C[C@H]2CN(C1)Cc1c([nH]c3ccccc13)[C@@](C(=O)OC)(c1cc3c(cc1OC)N(C)[C@H]1[C@@](O)(C(=O)OC)[C@H](OC(C)=O)[C@]4(CC)C=CCN5CC[C@]31[C@@H]54)C2
active: fluorescence ratio [2] 0.8 | fluorescence ratio [5] 0.78 | log fold change Tl+ flux (R275C) -0.149 | log fold change Tl+ flux (R275C/Slo1WT/beta2) 0.104
76.8%: viability [1]
inactive: parasite load remaining [1] 32.2% | inhibition [3] -1.98% | inhibition [4] 9.91% | mean signal [6] 244 | log fold change Tl+ flux (F380Y) 0.0913 | log fold change Tl+ flux (F380Y/beta1) 0.0236 | log fold change Tl+ flux (F380Y/beta2Delta) 0.0207 | log fold change Tl+ flux (F380Y/beta4) 0.0427 | log fold change Tl+ flux [9] -0.0112 | log fold change Tl+ flux (R275C/beta1) 0.0456 | log fold change Tl+ flux (R275C/beta2Delta) 0.0329 | log fold change Tl+ flux (R275C/beta4) 0.0723

O=c1cnn([C@@H]2O[C@H](CO)[C@@H](O)[C@H]2O)c(=O)[nH]1
79.3%: viability [1]
inactive: parasite load remaining [1] 51.8% | fluorescence ratio [2] 0.94 | inhibition [3] -2.84% | inhibition [4] -1.97% | fluorescence ratio [5] 0.89 | mean signal [6] 301 | log fold change Tl+ flux (F380Y) -0.0103 | log fold change Tl+ flux (F380Y/beta1) 0.0132 | log fold change Tl+ flux (F380Y/beta2Delta) -0.027 | log fold change Tl+ flux (F380Y/beta4) 0.00308 | log fold change Tl+ flux [9] -0.026 | log fold change Tl+ flux (R275C) 0.00432 | log fold change Tl+ flux (R275C/beta1) -0.00973 | log fold change Tl+ flux (R275C/beta2Delta) -0.0295 | log fold change Tl+ flux (R275C/beta4) -0.0439 | log fold change Tl+ flux (R275C/Slo1WT/beta2) -0.0257

CC(COc1ccccc1Cc1ccccc1)N1CCCCC1 (stereo not given)
active: log fold change Tl+ flux (F380Y/beta1) 0.236 | log fold change Tl+ flux (F380Y/beta4) 0.194 | log fold change Tl+ flux (R275C) -0.246 | log fold change Tl+ flux (R275C/beta1) 0.252
2.34: fold change [7, 11]
82.3%: viability [1]
7840: cell count [7, 13]
6390: cell count [7, 12]
inactive: parasite load remaining [1] 25.1% | fluorescence ratio [2] 1.04 | inhibition [3] -2.77% | inhibition [4] 3.75% | fluorescence ratio [5] 1.01 | mean signal [6] 222 | fold change [7, 10] 0.815 | log fold change Tl+ flux (F380Y) 0.0907 | log fold change Tl+ flux (F380Y/beta2Delta) -0.0416 | log fold change Tl+ flux [9] -0.0112 | log fold change Tl+ flux (R275C/beta2Delta) 0.0368 | log fold change Tl+ flux (R275C/beta4) -0.00829 | log fold change Tl+ flux (R275C/Slo1WT/beta2) -0.0412

CC1CC2C3CCC4=CC(=O)C=CC4(C)[C@@]3(Cl)C(O)CC2(C)C1(O)C(=O)CO (stereo not given in full)
8490: cell count [7, 13]
67.8%: viability [1]
active: log fold change Tl+ flux (F380Y/beta1) 0.0975 | log fold change Tl+ flux (R275C/beta1) 0.106
1.07: fold change [7, 11]
7120: cell count [7, 12]
inactive: parasite load remaining [1] 68.1% | fluorescence ratio [2] 0.98 | inhibition [3] -0.22% | inhibition [4] -1.97% | fluorescence ratio [5] 0.95 | mean signal [6] 282 | fold change [7, 10] 0.839 | log fold change Tl+ flux (F380Y) 0.104 | log fold change Tl+ flux (F380Y/beta2Delta) -0.00287 | log fold change Tl+ flux (F380Y/beta4) 0.0497 | log fold change Tl+ flux [9] 0.0373 | log fold change Tl+ flux (R275C) -0.0315 | log fold change Tl+ flux (R275C/beta2Delta) 0.0411 | log fold change Tl+ flux (R275C/beta4) 0.0585 | log fold change Tl+ flux (R275C/Slo1WT/beta2) 0.0245
